# Test results published in PubChem BioAssay (EPA / NIEHS).
# Several values for one entry are separate records, joined by “and”; a condition that tells them apart may be missing. Identical values can stand only once. Records with an inconclusive call do not appear. A structure can be active in one record and inactive in another. Activity calls are given as the source filed them. How the source made its calls: active means hit-call score of the fitted dose curve at least 0.9, where 1 is the maximum; inconclusive means response in the unintended direction; inactive means score below 0.9.
# Columns and labels:
# [1] = ACEA_ER_AUC_viability: ACEA Biosciences xCELLigence Real-Time Cell Analysis on Estrogen Receptor Agonism for Viability (AID 2283782);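 further: hit means loss of impedance signal meaning reduced cell growth or viability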
# Method in brief: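 Read-out: real-time electrical impedance (RT-CES) area under curve, loss of signal taken as reduced viability, normalized to DMSO baseline. T-47D cells, charcoal-stripped serum medium, compounds up to 100 uM final, continuous exposure, 80 h.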
# [2] = target: AR (gene 367) (UniProt P10275); experiment: ACEA_AR_agonist_80hr: ACEA Biosciences xCELLigence Real-Time Cell Analysis on Androgen Receptor Agonism for Proliferation (AID 2283783);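 further: hits increase impedance growth signal above DMSO baseline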
# AR (gene 367), sequence (P10275 whole entry, looked up): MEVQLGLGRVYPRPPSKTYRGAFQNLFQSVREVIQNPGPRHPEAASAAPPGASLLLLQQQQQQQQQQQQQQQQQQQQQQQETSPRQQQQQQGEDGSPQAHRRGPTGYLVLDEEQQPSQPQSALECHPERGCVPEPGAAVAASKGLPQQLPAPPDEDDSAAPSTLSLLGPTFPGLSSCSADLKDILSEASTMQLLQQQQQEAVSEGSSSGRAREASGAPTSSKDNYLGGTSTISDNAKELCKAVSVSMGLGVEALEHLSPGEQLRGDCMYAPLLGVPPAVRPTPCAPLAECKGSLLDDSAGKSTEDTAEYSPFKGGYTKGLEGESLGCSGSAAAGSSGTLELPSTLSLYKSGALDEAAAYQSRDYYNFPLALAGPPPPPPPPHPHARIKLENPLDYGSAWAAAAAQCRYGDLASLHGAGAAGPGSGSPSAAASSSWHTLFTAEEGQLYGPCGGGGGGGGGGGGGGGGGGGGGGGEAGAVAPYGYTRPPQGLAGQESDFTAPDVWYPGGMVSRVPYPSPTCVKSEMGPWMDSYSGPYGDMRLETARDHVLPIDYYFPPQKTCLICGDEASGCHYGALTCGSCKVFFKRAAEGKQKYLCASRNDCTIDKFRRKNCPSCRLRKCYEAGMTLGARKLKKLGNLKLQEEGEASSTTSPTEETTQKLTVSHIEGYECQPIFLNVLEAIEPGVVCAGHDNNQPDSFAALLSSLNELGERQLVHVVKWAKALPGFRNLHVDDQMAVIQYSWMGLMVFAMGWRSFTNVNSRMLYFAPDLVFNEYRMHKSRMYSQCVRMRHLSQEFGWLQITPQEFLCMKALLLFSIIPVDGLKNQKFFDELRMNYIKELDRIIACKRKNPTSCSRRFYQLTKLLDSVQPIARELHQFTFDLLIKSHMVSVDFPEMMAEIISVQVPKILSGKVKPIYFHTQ
# Method in brief: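 Impedance (RT-CES) growth signal at 80 h post-dose; 22Rv1 cells, 8-pt 1:4 series, top 100 uM final, DMSO ≤0.5%; duplicate plates; gain-of-signal fit relative to DMSO baseline.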
# [3] = target: AR (gene 367) (UniProt P10275); experiment: ACEA_AR_antagonist_80hr: ACEA Biosciences xCELLigence Real-Time Cell Analysis on Androgen Receptor Antagonism for Proliferation (AID 2283787);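 further: 22Rv1 human prostate cancer cells with growth followed by electrical impedance; hits lower the impedance growth signal relative to DMSO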
# Method in brief: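 Measures real-time proliferation of 22Rv1 prostate cancer cells by electrode impedance at 80 hours after dosing. Test articles ran at eight concentrations (1:4 steps, top 100 uM final) in biological duplicate.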
# [4] = STM_H9_NormalizedViability: Cytotoxicity Assessment at 120 hours in the Stemina devTOX quickPredict H9 human embryonic stem cell (hESC)-based Assay (AID 2283784)
# Method in brief: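 Viability endpoint: background-corrected CellTiter-Fluor RFU expressed relative to the 0.1% DMSO mean on each plate. Undifferentiated H9 cells were treated with daily re-dosing and media change, and loss of signal was fitted.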
compound,measurement,setting,value
Oc1cc2ccccc2cc1O,AC50,[1],40.8 µM (active)
CCCCCCCCCCCCCCC,outcome,[1],inactive
Oc1cccc2c(O)cccc12,AC50,[1],20.2 µM (active)
O=C(O)c1cccc(C(=O)O)n1,outcome,[1],inactive
NCc1cccc(CN)c1,outcome,[1],inactive
COCN(COC)c1nc(N(COC)COC)nc(N(COC)COC)n1,outcome,[1],inactive
CN(C)c1ccc(C(=C2C=CC(=[N+](C)C)C=C2)c2ccccc2)cc1,AC50,[1],3.16 µM (active) and 3.1 µM (active)
Cc1cncc(C)c1,AC50,[1],12.1 µM (active)
O=C(O)C(=O)O,outcome,[1],inactive
CC(C)CCOCCC(C)C,AC50,[1],37.5 µM (active)
CC(C)c1c(C(=O)Nc2ccccc2)c(-c2ccccc2)c(-c2ccc(F)cc2)n1CC[C@@H](O)C[C@@H](O)CC(=O)O,AC50,[1],2.91 µM (active)
c1ccc2c(c1)CCC2,outcome,[1],inactive
CC1=NN(c2ccccc2)C(=O)C1,outcome,[1],inactive
CC1CNCC(C)O1 (stereo not given),outcome,[1],inactive
O=C(O)CCC(F)(F)C(F)(F)C(F)(F)C(F)(F)C(F)(F)C(F)(F)F,outcome,[1],inactive
CCCCCCCCCCCC[N+](C)(C)Cc1ccccc1,AC50,[1],3.05 µM (active) and 5.69 µM (active)
CCCCCC(C)OC(=O)COc1ccc(Cl)c2cccnc12 (stereo not given),outcome,[1],inactive
CCCCCCCCC1CCC(=O)O1 (stereo not given),AC50,[1],67.5 µM (active)
CNNCc1ccc(C(=O)NC(C)C)cc1,outcome,[1],inactive
C=CC(C)(CCC=C(C)C)OC(C)=O (stereo not given),outcome,[1],inactive
NS(=O)(=O)O,outcome,[1],inactive
CCCCCCCCCCCC,AC50,[1],50 µM (active) and 40.4 µM (active)
Cc1cc(Cc2cc(C)cc(C(C)(C)C)c2O)c(O)c(C(C)(C)C)c1,AC50,[1],11.4 µM (active)
Clc1ccc2c(Cl)ccnc2c1,outcome,[1],inactive
COc1ccc(C#N)cc1,AC50,[1],50 µM (active)
CN(CCO)S(=O)(=O)C(F)(F)C(F)(F)C(F)(F)C(F)(F)C(F)(F)C(F)(F)C(F)(F)C(F)(F)F,outcome,[1],inactive
OCCN1CN(CCO)CN(CCO)C1,AC50,[1],81.8 µM (active)
O=C1NS(=O)(=O)c2ccccc21,outcome,[1],inactive
CCOC(OCC)C(=O)c1ccccc1,outcome,[1],inactive
CCN(CCC#N)c1ccccc1,outcome,[1],inactive
CCCCCCc1ccc(N)cc1,AC50,[1],50 µM (active)
same,outcome,[2],inactive
same,outcome,[3],inactive
C=Cc1ccc(O)c(OC)c1,outcome,[1],inactive
same,AC50,[4],77.6 µM (active)
c1cc[nH]c1,AC50,[1],50 µM (active)
NC(=NCCCCCCN=C(N)/N=C(\N)Nc1ccc(Cl)cc1)/N=C(\N)Nc1ccc(Cl)cc1,AC50,[1],8.38 µM (active) and 9.06 µM (active)
same,outcome,[2],inactive
same,AC50,[3],9.25 µM (active)
OCC(CO)(CBr)CBr,outcome,[4],inactive
CC1=CC(=O)c2ccccc2C1=O,outcome,[4],inactive
O=C1OC2(c3ccccc31)c1cc(I)c(O)c(I)c1Oc1c2cc(I)c(O)c1I,AC50,[1],18.5 µM (active)
same,outcome,[1],inactive
COc1cc([N+](=O)[O-])ccc1N,outcome,[1],inactive
same,AC50,[3],2.99 µM (active)
Cc1cc(C(=C2C=CC(=Nc3ccc(S(=O)(=O)O)cc3)C=C2)c2ccc(Nc3ccc(S(=O)(=O)O)cc3)cc2)cc(S(=O)(=O)O)c1N,outcome,[1],inactive
same,outcome,[3],inactive
CCCCc1ccc2ccccc2c1S(=O)(=O)O,outcome,[1],inactive
same,outcome,[3],inactive
Cn1sccc1=O,AC50,[1],40.2 µM (active)
same,outcome,[4],inactive
CN(Cc1cnc2nc(N)nc(N)c2n1)c1ccc(C(=O)N[C@@H](CCC(=O)O)C(=O)O)cc1,outcome,[2],inactive
same,AC50,[4],0.0867 µM (active)
same,AC50,[3],0.39 µM (active)
CCO[Si](C)(C)OCC,outcome,[1],inactive
CC(C)[C@@H]1CC[C@@H](C)C[C@H]1O,outcome,[1],inactive
same,AC50,[3],0.48 µM (active)
CCCCCCCCCC=CCC1CC(=O)OC1=O (stereo not given),outcome,[1],inactive
same,outcome,[3],inactive
Oc1c(Cl)cc(Cl)cc1Sc1cc(Cl)cc(Cl)c1O,outcome,[4],inactive
O=C(O)C(F)(F)OC(F)(F)C(F)(F)OC(F)(F)C(F)(F)OC(F)(F)C(F)(F)C(F)(F)C(F)(F)F,AC50,[1],119 µM (active)
CCCCc1oc2ccccc2c1C(=O)c1cc(I)c(OCCN(CC)CC)c(I)c1,AC50,[1],11.5 µM (active)
same,AC50,[4],4.41 µM (active)
C=COC(=O)C(C)(C)CCCCCC,AC50,[1],19.6 µM (active)
CN(C)CCOC(c1ccccc1)c1ccccc1,AC50,[1],50 µM (active)
same,outcome,[2],inactive
same,AC50,[4],8.23 µM (active)
O=C(c1ccccc1)c1ccccc1,outcome,[2],inactive
same,outcome,[4],inactive
same,outcome,[3],inactive
CCCCC(CC)C(=O)O (stereo not given),outcome,[1],inactive
same,outcome,[4],inactive
CC(C)(C)c1ccc(O)c(O)c1,AC50,[1],23.4 µM (active)
same,AC50,[4],86.5 µM (active)
Nc1ccn([C@@H]2O[C@H](CO)[C@@H](O)C2O)c(=O)n1 (stereo not given in full),AC50,[1],9.92 µM (active)
